Test results published in PubChem BioAssay (NCATS).
Inconclusive results are not listed. Calls of active or inactive are those of the source. Unless noted, calls come from the whole dose curve; as a rule, active = well fitted curve in the direction sought with a large enough effect; inconclusive = small, poorly fitted or top-dose-only effect, or another doubt; inactive = no such curve, though single readings can be large; an effect the other way counts as inactive or inconclusive.

Assays:
[1] = target: Cytochrome P450 3A4 (Homo sapiens) (UniProt P08684); test: qHTS Assay for Inhibitors and Substrates of Cytochrome P450 3A4 (AID 884); note: nearly all actives have a fitted effect of over 50% in size; note: potency is the fitted concentration of half-maximal effect; for activity change, negative = inhibition: % is set by controls: 0 for no effect and ±100 for the full control effect
Sequence of Cytochrome P450 3A4 (Homo sapiens) (P08684 whole entry, looked up): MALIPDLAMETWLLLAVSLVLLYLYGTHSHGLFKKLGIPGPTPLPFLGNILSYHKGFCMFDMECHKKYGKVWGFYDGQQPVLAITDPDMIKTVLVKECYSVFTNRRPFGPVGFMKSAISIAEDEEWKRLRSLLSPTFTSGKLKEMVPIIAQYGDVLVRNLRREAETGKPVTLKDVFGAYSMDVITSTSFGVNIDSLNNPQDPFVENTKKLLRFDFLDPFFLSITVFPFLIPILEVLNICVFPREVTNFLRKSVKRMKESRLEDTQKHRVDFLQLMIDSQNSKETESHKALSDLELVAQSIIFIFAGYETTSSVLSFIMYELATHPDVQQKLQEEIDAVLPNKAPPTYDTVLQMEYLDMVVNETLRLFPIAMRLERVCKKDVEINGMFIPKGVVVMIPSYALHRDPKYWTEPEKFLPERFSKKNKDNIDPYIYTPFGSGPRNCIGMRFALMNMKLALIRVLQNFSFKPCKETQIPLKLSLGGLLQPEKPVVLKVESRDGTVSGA
Summary of the method: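 Luminescent readout of luciferin produced by CYP3A4 (20 nM) dealkylation of Luciferin-PPXE, 25 uM (its KM). NADPH-driven reaction ran 60 min at RT after 10 min compound preincubation; data scaled to 57 uM ketoconazole as 100% inhibition.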

[2] = target: Cytochrome P450 3A4 (Homo sapiens) (UniProt P08684); test: qHTS Assay for Activators of Cytochrome P450 3A4 (AID 885); note: nearly all actives have a fitted effect of over 65% in size; note: potency is the fitted concentration of half-maximal effect
Summary of the method: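 Using 20nM recombinant human CYP3A4 in potassium phosphate (200mM), substrate Luciferin-PPXE at 25uM, luminescent luciferin detection followed a 60-min RT NADPH reaction; data scaled to 57 uM ketoconazole.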

[3] = Confirmation and Secondary Assay for Modulators of Hemoglobin Beta Chain Splicing at IVS2 654 locus (AID 910);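 note: HeLa cells stably carrying EGFP split by mutant beta-globin IVS2-654 intron; per-well total GFP intensity by laser scanning cytometry after 2-day treatment; % of control where 0% means no effect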
Summary of the method: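 Readout: per-well total peak green fluorescence (488 nm ex, 500–520 nm em) from objects 5–250 µm, reflecting correct splicing of an EGFP-654 reporter. Compounds were applied for 2 days at 37 °C to overnight-plated HeLa EGFP-654 cells; controls were DMSO and 500 nM IVS2-654 PNA.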

[4] = Confirmation and Secondary Assay for Modulators of Hemoglobin Beta Chain Splicing at IVS2 705 locus (AID 930);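 note: HeLa cells stably expressing the EGFP-705 splicing reporter; GFP fluorescence per well restored by corrected splicing of the IVS2-705 intron in EGFP; % of control where 0% means no effect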
Summary of the method: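 Splice-correction reporter: EGFP cDNA split by beta-globin intron 2 bearing the 705 mutation, stably in HeLa. Compound incubation 2 days, 37C; fluorescent objects 5-250 µm summed per well.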

[5] = qHTS Assay for Lipid Storage Modulators (AID 1519; calls by dose curve; note: potency is the fitted concentration of half-maximal effect; for activity change, negative = inhibition: % is set by controls: 0 for no effect and ±100 for the full control effect); settings: Drosophila S3 cells, BODIPY lipid droplet/cell ratio, laser cytometry, cells loaded with oleic acid; for activity change, negative = inhibition: at 57.5 µM (top of the series)
Summary of the method: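 Cells seeded at 5,000 per well were treated with compounds over a concentration series and loaded with oleic acid (400 uM, as added). Lipid droplet fluorescence (488 nm excitation, 500-530 nm channel) was read by laser-scanning cytometry and normalized to 20 uM Triacsin C.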

[6] = target: Ubiquitin carboxyl-terminal hydrolase 1 (Homo sapiens) (UniProt O94782); test: Inhibitors of USP1/UAF1: Pilot qHTS (AID 504865);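 note: rhodamine fluorescence freed from ubiquitin-rhodamine substrate followed over time; top concentration of the series differs between compounds; % is set by controls: 0 for no effect and ±100 for the full control effect; nearly all actives have a fitted effect of over 35% in size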
Sequence of Ubiquitin carboxyl-terminal hydrolase 1 (Homo sapiens) (O94782 whole entry, looked up): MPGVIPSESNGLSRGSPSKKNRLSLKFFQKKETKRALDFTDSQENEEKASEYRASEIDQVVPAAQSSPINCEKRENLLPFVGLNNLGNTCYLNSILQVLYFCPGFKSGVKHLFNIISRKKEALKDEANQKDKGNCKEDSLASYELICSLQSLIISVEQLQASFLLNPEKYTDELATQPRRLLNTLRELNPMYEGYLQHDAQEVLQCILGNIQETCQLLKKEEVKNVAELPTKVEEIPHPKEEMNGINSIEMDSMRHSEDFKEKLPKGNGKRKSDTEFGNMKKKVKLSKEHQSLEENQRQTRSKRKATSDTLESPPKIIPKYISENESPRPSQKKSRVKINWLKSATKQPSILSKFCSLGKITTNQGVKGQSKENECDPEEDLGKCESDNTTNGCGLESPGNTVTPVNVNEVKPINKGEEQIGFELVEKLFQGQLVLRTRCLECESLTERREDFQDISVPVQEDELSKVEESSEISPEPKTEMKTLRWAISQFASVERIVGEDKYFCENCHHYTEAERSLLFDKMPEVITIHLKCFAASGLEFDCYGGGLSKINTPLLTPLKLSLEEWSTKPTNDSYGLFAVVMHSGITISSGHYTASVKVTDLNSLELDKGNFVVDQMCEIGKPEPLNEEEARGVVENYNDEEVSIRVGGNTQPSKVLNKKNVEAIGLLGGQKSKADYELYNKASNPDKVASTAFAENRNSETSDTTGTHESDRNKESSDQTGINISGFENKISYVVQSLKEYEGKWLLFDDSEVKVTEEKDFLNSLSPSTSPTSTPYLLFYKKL
Summary of the method: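 USP1/UAF1 complex (1nM) preincubated with compound 15 min at room temperature, then Ub-Rho substrate (150nM final) added. Fluorescence read kinetically at 480/540 nm, 6 reads every 60 seconds. Buffer: 50mM HEPES pH 7.8, 0.5mM EDTA, 0.1 mg/ml BSA, 1mM TCEP, 0.01% Tween-20.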

[7] = target: DNA dC->dU-editing enzyme APOBEC-3G (Homo sapiens) (UniProt Q9HC16); test: qHTS for inhibitors of Vif-A3G interactions: Validation (AID 588379); note: 0% is about no effect
Sequence of DNA dC->dU-editing enzyme APOBEC-3G (Homo sapiens) (Q9HC16 whole entry, looked up): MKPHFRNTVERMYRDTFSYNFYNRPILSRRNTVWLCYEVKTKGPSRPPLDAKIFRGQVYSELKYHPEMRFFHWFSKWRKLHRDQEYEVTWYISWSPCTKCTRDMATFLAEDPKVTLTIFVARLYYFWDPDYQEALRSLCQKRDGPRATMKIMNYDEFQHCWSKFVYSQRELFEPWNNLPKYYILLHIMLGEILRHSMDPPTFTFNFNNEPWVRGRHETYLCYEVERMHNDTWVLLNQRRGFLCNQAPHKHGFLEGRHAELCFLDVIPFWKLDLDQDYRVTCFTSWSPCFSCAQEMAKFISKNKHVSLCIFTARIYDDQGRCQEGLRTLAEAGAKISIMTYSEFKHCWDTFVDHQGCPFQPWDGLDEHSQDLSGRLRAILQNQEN
Summary of the method: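 Yellow fluorescence (Ex 488, Em 500-530) of Vif-coexpressing HeLa A3G-eYFP cells, scanned by Acumen cytometer, reports blocked A3G degradation. Cells plated at 700/well overnight at 37 deg C before compound addition, then a further overnight compound incubation at 37 deg C.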

[8] = measured here: cell count channel max response
[9] = measured here: lipid channel max response

SMILES	Potency [1]	Potency [2]	Potency [3]	Potency [4]	activity change, negative = inhibition [5]	max response [5, 8] [%]	max response [5, 9] [%]	Potency [6]	outcome [7]	Potency [5]
CC(=O)OC1CC(OC(C)=O)[C@]2(C)C(CC(O)[C@]3(C)C2CC[C@@]2(C)C(c4ccoc4)OC(=O)C4O[C@]432)C1(C)C (some centres undefined)	2.51 µM (active)	inactive	inactive	inactive	-15.6% (inactive)	-1.7	-11.8			
COc1ccc2c(c1)OC1(O)COc3cc(OC)c(OC)cc3C1=C2 (centres undefined)	7.94 µM (active)	inactive	inactive	inactive	0.865% (inactive)	-18.4	-15.5			
CC(=O)OC1CC[C@@]2(C)C3=CC(=O)[C@]4(C)C(CC5OC6(OCC(C)CC6Br)C(C)C54)C3CC[C@H]2C1 (some centres undefined)			inactive	inactive	-8.55% (inactive)	-17.7	-20.5	inactive		
Nc1nc2c(ncn2C2OC(CO)CC2O)c(=O)[nH]1 (centres undefined)			inactive	inactive	6.37% (inactive)	3.55	10.6	inactive		
CC(=O)C1CCC2C3CC=C4CC(O)CC[C@@]4(C)C3CC[C@]12C (some centres undefined)				inactive	2.94% (inactive)	11.3	18.4	inactive		
COC1C=CC23c4cc5c(cc4CN(CC2O)C3C1)OCO5 (centres undefined)			inactive	inactive	-1.59% (inactive)	30.3	31.3	inactive		
N=c1ccn2c(n1)O[C@@H]1[C@H](O)[C@H](CO)O[C@@H]12	inactive				-7.95% (inactive)	4.02	-4.27			
Cn1c(=O)[nH]c2nc[nH]c2c1=O			inactive	inactive	5.61% (inactive)	14	22.4	inactive		
NC(Cc1c[nH]c2ccccc12)C(=O)NCC(=O)O (centres undefined)	inactive				2.26% (inactive)	-12.4	-10.5		inactive	
COc1cc(C(=O)OC2CC[C@]3(C)C4CCC5[C@]6(O)CC(O)[C@]7(O)C(CN8CC(C)CCC8[C@]7(C)O)[C@]6(O)C[C@@]53O[C@]24O)cc(OC)c1OC (some centres undefined)			inactive	inactive	4.04% (inactive)	17.4	24.2	inactive		
CC1=C(C(=O)O)N2C(=O)C(NC(=O)C(N)c3ccc(O)cc3)C2SC1 (centres undefined)			inactive	inactive	7.51% (inactive)	4.8	14.9	inactive		
Cn1nnnc1SCC1=C(C(=O)O)N2C(=O)C(NC(=O)C(O)c3ccccc3)C2SC1 (centres undefined)			inactive	inactive	13.2% (inactive)	9.16	26.7	inactive		
CCOC(=O)C(CCc1ccccc1)NC(C)C(=O)N1CCCC1C(=O)O (centres undefined)				inactive	10.8% (inactive)	9.89	24.1	inactive		
CC(=O)[C@]1(O)CCC2C3CCC4=CC(=O)CC[C@@]4(C)C3CC[C@]21C (some centres undefined)				inactive	5.01% (inactive)	6.92	12.7	inactive		
CCC(=O)OCC(=O)C1(OC(=O)CC)C(C)CC2C3C(Cl)CC4=CC(=O)C=C[C@@]4(C)C3C(O)C[C@@]21C (some centres undefined)			inactive	inactive	4.4% (inactive)	1.88	8.57	inactive		
COC(=O)C(N)CS (centres undefined)			inactive	inactive	6.93% (inactive)	11.1	22.7	inactive		
O=C(O)CCCC[C@@H]1SC[C@H]2NC(=O)N[C@@H]12	inactive				6.17% (inactive)	12.9	23.3		inactive	
COc1ccccc1-c1cc(=O)c2cccc(OC)c2o1	20 µM (active)	inactive	inactive	inactive	6.98% (inactive)	13.5	23.2			
C[C@]12CCC(=O)C=C1CCC1C2C(O)C[C@]2(C)C1CC[C@]2(O)C(=O)CO (some centres undefined)			inactive	inactive	12.8% (inactive)	7.87	21.1	inactive		
COc1ccc(/C=C/C(=O)c2ccc(O)cc2O)cc1	2.51 µM (active)	inactive	inactive	inactive	5.71% (inactive)	11.7	19.5			
NC(Cn1ccc(=O)c(O)c1)C(=O)O (centres undefined)			inactive	inactive	3.76% (inactive)	3.01	10.8	inactive		
CC(N)C(O)c1cccc(O)c1 (centres undefined)			inactive	inactive	8.66% (inactive)	6.62	19.6	inactive		
C[N+]1(C)CC(O)[C@H](C(=O)[O-])C1 (some centres undefined)			inactive	inactive	1.35% (inactive)	0.129	0.467	inactive		
C[N+](C)(C)CCOP(=O)([O-])OP(=O)(O)OCC1OC(n2ccc(N)nc2=O)C(O)C1O (centres undefined)			inactive	inactive	5.88% (inactive)	9.36	16.8	inactive		
O=C(/C=C/c1ccc(O)c(O)c1)O[C@@H]1C[C@@](O)(C(=O)O)C[C@H](O)[C@@H]1O	inactive				-7.73% (inactive)	3.01	-5.95			

SMILES	Potency [1]	Potency [2]	Potency [3]	Potency [4]	activity change, negative = inhibition [5]	max response [5, 8] [%]	max response [5, 9] [%]	Potency [6]	outcome [7]	Potency [5]
CC(=O)SC1CC2=CC(=O)CC[C@@]2(C)C2CC[C@@]3(C)[C@@H](CC[C@@]34CCC(=O)O4)C12 (some centres undefined)				inactive	-11.4% (inactive)	20.1	9.46	inactive		
c1ccc2c(c1)CN1CCCC1=N2	inactive	inactive	inactive	inactive	5.8% (inactive)	4.77	11.2			
O=c1oc2ccccc2cc1O			inactive	inactive	6.16% (inactive)	4.09	13.1	inactive		
CC1CC[C@@]2(C(=O)O)CCC3(C)C(=CCC4[C@]5(C)CC(O)C(O)[C@](C)(CO)C5C(O)C[C@@]43C)C2C1C (some centres undefined)			inactive	inactive	7.29% (inactive)	14.9	28.6	inactive		
O=c1cc(-c2ccccc2O)oc2cc(O)ccc12			inactive	inactive	8.08% (inactive)	28.6	40	inactive		
C[C@]12CCC3c4ccc(OC(=O)c5ccccc5)cc4CCC3C1CCC2=O (some centres undefined)			inactive	inactive	11.1% (inactive)	14.4	28.4	inactive		
O=c1c2ccccc2oc2ccccc12			inactive	inactive	15% (inactive)	9.44	28	inactive		
C[C@@H]1C(=O)O[C@H]2[C@@H](O)[C@@]34[C@H]5CC(C(C)(C)C)[C@]36[C@@H](OC(=O)[C@@H]6O)O[C@@]4(C(=O)O5)[C@@]12O (some centres undefined)					7.16% (inactive)	-2.81	2.02		inactive	
CCC(C)C(=O)OC1C2CC3=C4CC(=O)OC(c5ccoc5)[C@]4(C)CCC3[C@@](C)(C2=O)C(CC(=O)OC)C1(C)C (some centres undefined)	6.31 µM (active)	inactive	inactive	inactive	-2.94% (inactive)	-4.4	-5.82			
COc1c(-c2coc3cc4c(cc3c2=O)CC(O)C(C)(C)O4)ccc2c1C=CC(C)(C)O2 (centres undefined)	inactive	2.51 µM (active)	inactive	inactive		-20.3	-70.3			0.0708 µM (active)
COC(=O)C(O)C1C(C)(C)C(OC(C)=O)C2CC3=C4CC(=O)OC(c5ccoc5)[C@]4(C)CCC3[C@@]1(C)C2=O (some centres undefined)	10 µM (active)	inactive	inactive	inactive	0.311% (inactive)	4.91	8.34			
CC1O[C@@H](O[C@H]2C(Oc3cc(O)c4c(=O)cc(-c5ccc(O)cc5)oc4c3)OC(CO)C(O)C2O)C(O)C(O)C1O (some centres undefined)	inactive		inactive	inactive	4.65% (inactive)	16.6	23.3			
CC(C)CCCC(C)C1CCC2C3CC=C4CC(=O)CC[C@@]4(C)C3CC[C@@]12C (some centres undefined)	inactive		inactive	inactive	3.79% (inactive)	3.76	6.47			
CC(CCC(=O)O)C1CCC2C3CC[C@H]4CC(O)CC[C@@]4(C)C3C=C[C@]12C (some centres undefined)	inactive		inactive	inactive	5.52% (inactive)	9.1	18.3			
CC1=CCc2c(cc3oc(C)cc(=O)c3c2O)OC1	25.1 µM (active)	inactive	inactive	inactive	15.7% (inactive)	14.5	19.5			
CC(=O)OC1CC2C(C)(C)C(O)CC[C@@]2(C)C2CC[C@@]3(C)C(c4ccoc4)OC(=O)C4OC43[C@]12C (some centres undefined)	2.51 µM (active)	inactive	inactive	inactive	-20.5% (inactive)	-7.63	-27.3			
CC1=CC(=O)C2C(C)(C)CCC[C@@]2(C)[C@@]1(O)CCc1ccoc1 (some centres undefined)	15.8 µM (active)	inactive	inactive	inactive	-1.73% (inactive)	10.7	10.8			
COc1ccc(C(C)C(=O)c2ccc(O)cc2O)cc1 (centres undefined)	3.98 µM (active)	inactive	inactive	inactive	0.578% (inactive)	-18.6	-16.9			
COc1ccc(-c2oc3ccccc3c(=O)c2O)cc1OC	20 µM (active)	inactive	inactive	inactive	7.98% (inactive)	6.61	24.2			
COc1ccccc1-c1coc2cc(O)ccc2c1=O	25.1 µM (active)	inactive	inactive	inactive	5.08% (inactive)	-6.55	10.3			
COC(=O)CCC(C)C1CCC2C3CC[C@H]4CC(O)CC[C@@]4(C)C3CC(O)[C@]12C (some centres undefined)	inactive		inactive	inactive	1.15% (inactive)	-3.87	-3.09			
CC(=O)OC1CC[C@]2(C)C(CC(OC(C)=O)[C@]3(C)C2CC[C@@]2(C)C(c4ccoc4)OC(=O)C4O[C@]432)C1(C)C (some centres undefined)	inactive		inactive	inactive	15.1% (inactive)	12.6	25.6			
COc1ccc2c(c1)OC/C(=C\c1ccc(OC)c(O)c1)C2=O	10 µM (active)	inactive	inactive	inactive	-9.54% (inactive)	2.46	-8.22			
COC(=O)c1cc(=O)c(O)c2c(O)c(O)ccc2c1	inactive		inactive	inactive	-1% (inactive)	-7.53	-9.52			
COC(=O)CC1C(C)(C)C(=O)C2CC3=C(CC[C@]4(C)C3=CC(=O)OC4c3ccoc3)[C@@]1(C)C2=O (some centres undefined)	2.51 µM (active)	inactive	inactive	inactive	-1.73% (inactive)	16	14.2			
